The values that follow come from PubChem BioAssay (NCI).

This is part of a sample that, as a whole, favours compounds with a hit. Of some 83,000 tested, about 20% had one in any assay.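 Activity criterion: percent growth below 10, measured after cells in 96-well plates were exposed to a single compound concentration for 48 hours.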 Values without a mark were called inactive. Calls of active or inactive are those of the source.

The first experiment deals with PC-3 prostate. Description: NCI-60 one-dose screen, 48 h (100 = growth as untreated, 0 = no growth, -100 = all killed). The settings on record: 10 µM unless noted.
For the compound `COc1ccc(NC(=O)CSc2nnc(-c3ccc4nc(-c5ccccc5)[nH]c4c3)o2)cc1`, the growth is 105%.

With `COc1ccc(N2C(=O)c3cc(Cl)ccc3NC2SCc2ccccc2)cc1` (stereo unspecified), the growth was 84.8%.

For `O=C(CSc1nc2ccccc2c(=O)n1-c1ccccc1)Nc1ccc(-c2nc3ccc([N+](=O)[O-])cc3[nH]2)cc1`, the growth is 69.7%.

In the case of `O=C(NCCn1ccnc1)c1ccc(-c2nc3ccc4[nH]ncc4c3c3c2CCCC3)cc1`, the growth is 47.6%.

On to `CCCC(=O)NC(c1cccnc1)c1cc(C(C)(C)C)c2cccnc2c1O` (stereo unspecified), for which the growth is 44.1%.

In the case of `NC(N)=Nc1ccc(Oc2cccc(Nc3ccc(Cl)cc3)c2)cn1`, the growth is -77.5% (active).

With `O=C(CN1CCN(c2cc(=O)[nH]c3ccc(F)cc23)CC1)Nc1ccc(Cl)cc1`, the growth is 78.6%.

On to `C=C(C=O)[C@@H]1CC[C@]2(C)[C@H](C(=O)C=C3[C@H]4C[C@](C)(C(=O)OC)CC[C@]4(C)CC[C@]32C)[C@@]1(C)CCC#N`, for which the growth is 11.2%.

A further experiment has as its system SK-MEL-5 melanoma. The description is as above. The settings on record: 10 µM unless noted.
`Cc1ccc(NC(=O)c2ccc(CN3CCN(C)CC3)cc2)cc1Oc1ccc(-c2[nH]nc3ncnc(N)c23)cc1`: the growth was 85.2%.

Turning to `CCCn1cnc2c(c1=N)C(c1ccc(Cl)cc1)c1sc3c(C)cccc3c1O2` (stereo unspecified), the growth is 28.7%.

For the compound `C=C(C=O)[C@@H]1CC[C@]2(C)[C@H](CC=C3[C@H]4[C@@H](C)[C@H](C)CC[C@]4(C(=O)OC)CC[C@]32C)[C@@]1(C)CCC#N`, the growth was -98% (active).

On to `NC(N)=Nc1ccc(Oc2cccc(NC(N)=Nc3ccc(I)cc3F)c2)cn1`, for which the growth is 48.8%.

Regarding `Cc1occc1-c1nc2s/c(=C/c3ccc(-c4cc(C(F)(F)F)ccc4Cl)o3)c(=O)n2n1`, the growth was 99.7%.

On to `C[C@H]1c2[nH]c3ccccc3c2C[C@H]2C(=O)N(CCCCCCC(=O)NO)CC(=O)N21`, for which the growth was 83%.

On to `COc1ccc(-c2cc(-c3ccc(Cl)cc3)c(C#N)c(=O)n2Cc2ccc(C(=O)O)cc2)cc1`, for which the growth is 87.2%.

On to `O=C1[C@H]2Cc3c([nH]c4ccccc34)[C@@H](c3ccc(Cl)cc3)N2C(=O)CN1C1CCN(Cc2ccccc2)CC1`, for which the growth is 56.1%.

As to `COc1cc(-c2nn(C(C)(C)C)cc2-c2ccnc(NCCCNS(=O)(=O)c3ccc(C)cc3)n2)ccc1Cl`, the growth is 83.1%.

Regarding `CCCCNNC(=O)c1ccc(-c2cccc(F)c2F)cc1`, the growth was 5.84% (active).

`CC1(C)CC[C@]2(C(=O)N3CCOCC3)CC[C@]3(C)C(=CC[C@@H]4[C@@]5(C)C/C(=C/c6ccccn6)C(=O)C(C)(C)[C@@H]5CC[C@]43C)[C@@H]2C1`: the growth was 69.3%.

Turning to `O=S(=O)(NCCNc1nccc(-n2cnc3ccccc32)n1)c1ccc(Br)cc1`, the growth was 89.1%.

As for `CC1(C)CC[C@]23CC[C@]4(C)[C@H](CC[C@@H]5[C@@]6(C)CCCN(CO)C(C)(C)[C@@H]6CC[C@]54C)[C@H]2[C@H]1OC3`, the growth was 100%.

Regarding `O=C1[C@H]2Cc3c([nH]c4ccccc34)[C@@H](c3ccc(Br)cc3)N2C(=O)CN1C1CCN(CC2CCCCC2)CC1`, the growth was -99.8% (active).

For `COc1ccc([C@H]2c3[nH]c4ccccc4c3C[C@H]3C(=O)N(C4CCN(Cc5c(Cl)cccc5Cl)CC4)CC(=O)N23)c(OC)c1`, the growth is 95.7%.

In the case of `NS(=O)(=O)c1ccc(Nc2nc(Nc3ccccc3)nc3nnc(SCC(=O)NC4CCCCC4)n23)cc1`, the growth is 105%.

Consider `O=C(NNc1nc2cc(F)ccc2n2c(CN3CCC(O)C3)ccc12)c1cnccn1` (stereo unspecified), for which the growth was 4.28% (active).

Turning to `CCN(CC)c1cn(-c2ccc(S(N)(=O)=O)cc2)nn1`, the growth is 104%.

Regarding `O=[N+]([O-])c1cc(/C=N/Nc2nc(N/N=C/c3ccc(Cl)c([N+](=O)[O-])c3)nc(N3CCCCC3)n2)ccc1Cl`, the growth was 77.8%.

On to `CC(=O)Nc1cccc(Nc2nc(N[C@@H](C)c3ccccc3)c3ccccc3n2)c1`, for which the growth is -5.52% (active).

In the case of `COc1ccc(COc2ccc(/C=C3\C(=O)Nc4ccccc43)cc2OC)cc1`, the growth was 108%.

Turning to `CCNC(=O)Oc1ccc(/C(=C(/C)c2ccccc2)c2ccc(OCCN3CCCCCC3)cc2)cc1`, the growth was -94.7% (active).

In the case of `COc1cc(/C=N/NC(=O)c2cn(C3CC3)c3c(OC)c(N4CC5CCCNC5C4)c(F)cc3c2=O)ccc1O` (stereo unspecified), the growth was 95.4%.

With `CC(C)c1ccc(NCc2cn(-c3ccc(C(=O)O)cc3)nc2-c2cc(C(F)(F)F)cc(C(F)(F)F)c2)cc1`, the growth was 96%.

In the case of `C[C@@H]1C[C@H]2C(=O)O[C@@H](C)C(NC(=O)[C@H](Cc3cc(F)cc(F)c3)NC(=O)Nc3ccc(Cl)cc3F)C(=O)N3CCC[C@H]3C(=O)N3CCCC[C@H]3C(=O)N[C@@H](CO)C(=O)N2C1` (stereo partly specified), the growth is -2.76% (active).

Turning to `CC(=O)O[C@@H]1C(=O)N(c2cnccn2)[C@H]1c1ccccc1[N+](=O)[O-]`, the growth was -57.2% (active).

`C=C1CC[C@@H]2[C@]3(C)COC(c4ccccc4)O[C@@H]3CC[C@@]2(C)[C@@H]1C/C=C1/C(=O)OC[C@H]1O` (stereo partly specified): the growth is 94.7%.

`Nc1nc(-c2cccc([N+](=O)[O-])c2)c(N=Nc2cccc([N+](=O)[O-])c2)s1`: the growth was 63.9%.

In the case of `Nc1cc(F)ccc1NC(=O)c1ccc(NC(=O)C/C=C/c2cccnc2)cc1`, the growth was 49.7%.

Turning to `CCc1nn2c(C)cc(C)nc2c1Cc1ccc(/C=C/CN2CCN(CCOCCOCCN3CCN(C/C=C/c4ccc(Cc5c(CC)nn6c(C)cc(C)nc56)cc4)CC3)CC2)cc1`, the growth was -97.5% (active).

`COc1ccc(NC(=O)CSc2nnc(-c3ccc4nc(-c5ccccc5)[nH]c4c3)o2)cc1`: the growth was 85.9%.

Consider `COc1ccc(N2C(=O)c3cc(Cl)ccc3NC2SCc2ccccc2)cc1` (stereo unspecified), for which the growth is 102%.

As to `O=C(CSc1nc2ccccc2c(=O)n1-c1ccccc1)Nc1ccc(-c2nc3ccc([N+](=O)[O-])cc3[nH]2)cc1`, the growth was 91.4%.

Regarding `O=C(NCCn1ccnc1)c1ccc(-c2nc3ccc4[nH]ncc4c3c3c2CCCC3)cc1`, the growth was 89.9%.

As to `CCCC(=O)NC(c1cccnc1)c1cc(C(C)(C)C)c2cccnc2c1O` (stereo unspecified), the growth was -15.4% (active).

With `NC(N)=Nc1ccc(Oc2cccc(Nc3ccc(Cl)cc3)c2)cn1`, the growth was 48.8%.

As for `O=C(CN1CCN(c2cc(=O)[nH]c3ccc(F)cc23)CC1)Nc1ccc(Cl)cc1`, the growth is 80.9%.

As for `C=C(C=O)[C@@H]1CC[C@]2(C)[C@H](C(=O)C=C3[C@H]4C[C@](C)(C(=O)OC)CC[C@]4(C)CC[C@]32C)[C@@]1(C)CCC#N`, the growth is -88% (active).
